Assay outcomes: PubChem, Broad Institute
LMP1 NFkB inh = reduces LMP1-driven NF-kappaB luciferase signal | inhibition, % at 12.5 µM | 350,000 compounds, 0.69% hits | LMP1-induced NF-kappaB luciferase reporter cells, luminescence; in the data active = inhibition above about 41%; inconclusive = no clear call, values can overlap the other calls
C2C12 statin = protects C2C12 myotubes from simvastatin toxicity; ATP luminescence, 48 h; scaled: DMSO 0, geranylgeraniol control 100; rescue of ATP level, % at 7.49 µM; 330,000 compounds, 0.78% hits;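 active = mean ATP rescue above about 67%, or every replicate alone reaching that limit, limit read from the data, passing the limit was not always enough; inconclusive = no clear call, values can overlap the other calls; inactive = mean under the limit and some replicate under it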;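 also: myotubes were challenged with 10 µM simvastatin during compound exposure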
MITF TRPM1 inh = inhibitors of MITF-driven TRPM1 promoter in melanoma cells. AID 488899. inhibition, % at 12.5 µM. SK-MEL-5 TRPM1 promoter luciferase, 24 h. 330,000 compounds, 0.83% hits;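 active = mean inhibition across replicates of 60% or more, whatever share of single replicates reaches that level; inconclusive = some that reach 60%, reason not given; inactive = mean inhibition across replicates below 60%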
esBAF inh = blocks esBAF chromatin remodeling in mouse ES cells; Bmi1-luciferase knock-in reporter, 24 h; 100% = twice the neutral-well signal; reporter increase, % at 12.5 µM; 350,000 compounds, 2% hits; in the data active = activation above about 40%; inconclusive = no clear call, values can overlap the other calls;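 also: a rise in the Bmi1 reporter signal indicates esBAF inhibition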
MITF TRPM1 HTS = activators of MITF-driven TRPM1 promoter activity in SK-MEL-5 cells | activation, % at 12.5 µM | SK-MEL-5 TRPM1-promoter luciferase, 24 h; % of positive control, neutral wells = 0 | 300,000 compounds, 0.75% hits | AID 588334;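 active = mean activation of at least 80% with every replicate also reaching 80%; inconclusive = mean reaches 80% but some replicate falls short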
Wnt act = activators of Wnt/beta-catenin signaling; Wnt/beta-catenin reporter cell assay, activator, plate reader; activation, % at 9.35 µM; 300,000 compounds, 1.2% hits; in the data active = activation above about 30%, passing the limit was not always enough; inconclusive = no clear call, values can overlap the other calls
Hits are given with their value; . = inactive; ? = inconclusive; / = no result shown. An excerpt weighted towards active compounds, which were near 4% of everything screened.

SMILES	LMP1 NFkB inh	C2C12 statin	MITF TRPM1 inh	esBAF inh	MITF TRPM1 HTS	Wnt act
O=C(CCCOc1ccccc1)N1CCN(c2ccccc2)CC1	86	.	.	.	.	/
Cc1ccc(/C=N/Nc2ccc(C(=O)O)cc2)o1	.	/	.	/	.	.
COc1ccc(/C(N)=N/OC(=O)C2CCCCC2)cc1	.	.	.	61	.	40
CC1=C(C(=O)OCc2ccc3c(c2)OCO3)C(c2ccc(Cl)cc2)NC(=O)N1 (stereo not drawn)	81	.	.	.	.	.
CCN(/C(N)=N/c1nc(C)cc(C)n1)c1ccccc1	.	.	.	.	.	.
CC(C)c1[nH]nc2c1C(C(C)C)C(C#N)=C(N)O2 (stereo not drawn)	.	72	.	.	.	.
O=c1cc(CSc2nnnn2-c2ccccc2)nc2sccn12	.	/	.	/	.	.
NC(=O)NN=C1CCn2cccc21	.	/	.	/	.	.
O=C(CSC(=S)N1CCCC1)c1ccccc1	.	.	.	.	.	45
COc1ccc(-c2c(C)oc3ccc(C)cc23)cc1	.	.	.	.	.	.
CCCNC(=O)c1ccc(N2CCC3(CC2)CC(c2cccc(Br)c2)=NO3)c(NC(=O)c2cccc(OC)c2)c1	.	142.1	.	.	.	.
O=C(CCCCN1CCCCC1)c1ccccc1	.	.	.	.	.	.
CCOC(=O)c1[nH]nc(-c2cc(CC)c(O)cc2O)c1-c1cscn1	.	/	.	/	.	.
O=C(c1ccc2c3n(nc2c1)-c1ccccc1CO3)N1CCOCC1	.	.	.	.	.	/
O=C(NCc1ccccc1)c1cc(=O)c2ccccc2o1	.	/	.	/	.	/
CCOC(=O)c1c(NC(=O)c2cccs2)sc(CC)c1-c1cccs1	.	.	.	.	.	/
O=C(Nc1ccc2nc3n(c(=O)c2c1)CCCCC3)c1ccccc1[N+](=O)[O-]	.	.	.	.	.	.
Cn1c(SCc2ccc(F)cc2)nnc1-c1ccccn1	.	.	.	40.7	.	43.2
C[C@H]1CCCCO[C@H](CN(C)C(=O)Nc2cccc3ccccc23)[C@@H](C)CN([C@@H](C)CO)C(=O)c2cc(NS(=O)(=O)c3cccs3)ccc2O1	/	.	/	.	/	/
CN(CC1CCCN(CCc2ccccc2F)C1)C(=O)c1ccoc1 (stereo not drawn)	.	.	.	.	.	.
Cc1ccc(OCC(=O)NC2=NCCS2)cc1	.	/	.	/	.	/
COC(=O)C[C@@H]1CC[C@@H](NS(=O)(=O)c2ccc(F)cc2)[C@@H](CO)O1	/	/	/	/	/	.
COc1cc(/C=N/NC(=O)c2cccc([N+](=O)[O-])c2)ccc1OCc1ccc(C)cc1	.	.	.	56	.	?
Cc1ccc(C(=O)NN=CC(=O)c2ccccc2)c(C)c1	.	.	.	.	.	34
CCOC(=O)c1[nH]c2ccc(OC)cc2c1NC(=O)OC	.	.	.	.	.	/
SMILES	LMP1 NFkB inh	C2C12 statin	MITF TRPM1 inh	esBAF inh	MITF TRPM1 HTS	Wnt act
CC(NCCN(C)C)C1CCC2C3CCc4cc(O)ccc4C3CCC12C (stereo not drawn)	.	/	86.1	/	.	.
c1ccc(OCCOc2ncnc3sccc23)cc1	.	/	.	/	.	42
N/C(=N/OS(=O)(=O)c1ccc([N+](=O)[O-])cc1)c1ccncc1	.	/	.	.	.	.
COc1ccc(NC(=O)CN(C)C(=O)CCSc2ccc(F)cc2)cc1	.	.	.	.	.	.
Cc1ccc(N(Cc2cc(=O)[nH]c3ccccc23)C(=O)CCl)c(C)c1	47	/	?	/	.	.
CC(=O)Nc1ccc(NC(=O)C(C)Sc2nnc(-c3ccc4c(c3)OCO4)o2)cc1 (stereo not drawn)	.	.	.	.	.	.
O=C(N/N=C\c1c(O)ccc2ccccc12)c1ccc(S(=O)(=O)N2CCCCC2)cc1	68	/	76	/	.	/
O=C(COC(=O)c1cc[n+]([O-])cc1)NC(=O)c1ccc(OC(F)F)cc1	.	.	.	.	.	.
CCOC(=O)c1sc(=NC(=O)c2cccc(OC)c2)n(C)c1C	.	.	.	?	?	33
CSc1ncccc1C(=O)Nc1nc2ccc(Oc3ccccc3)cc2s1	.	.	.	45	.	.
Fc1ccc(-c2cc3nc4c(c(N5CCOCC5)n3n2)CCCC4)cc1	.	.	.	53	.	.
COc1ccccc1-c1cc(C(F)(F)F)nc(S(=O)(=O)CCCC(=O)Nc2cccnc2Cl)n1	.	/	77.2	/	.	.
Cc1cc(=O)c(C(=O)c2ccccc2)c(C)o1	.	/	.	/	.	.
O=C(Cc1ccccc1)Nc1ccc(NC(=O)c2ccco2)nc1	.	.	.	46.2	/	40.3
CCOC(=O)c1oc2nc3c(cc2c1N)COC(C)(C)C3	.	.	.	.	.	49
C[C@@H]1CN([C@H](C)CO)C(=O)CCCn2cc(nn2)CO[C@@H]1CN(C)CC1CCCCC1	/	.	/	.	/	/
c1ccc(Nc2nc(-c3cccs3)cs2)nc1	.	148	.	.	/	.
[O-]/C(=C(\C(=S)Nc1ccc(Cl)cc1)[n+]1ccccc1)c1ccc(OC(F)F)cc1	.	/	.	/	.	.
CCCCNC(=O)c1nnn(-c2ccccc2)c1N	.	.	.	43	.	/
O=c1sc2ccccc2n1CCOc1ccccc1	.	.	.	45	.	.
Cc1ccc(NC(=O)c2nc[nH]c2C(=O)N2CCN(c3ccccc3)CC2)cc1	.	.	.	.	.	.
Cc1cc(Cl)ccc1OCCCC(=O)N1CCCCC1	.	.	.	60	100	/
O=C(Nc1nc2ccc(F)cc2s1)C1CCCO1 (stereo not drawn)	.	.	.	99	112	/
COc1ccc(-c2nnc(SC(C)C(=O)Nc3ccc4c(c3)OCCO4)o2)cc1 (stereo not drawn)	.	.	.	46	?	/
CSc1cccc(NC(=O)c2cnn3ccccc23)c1	.	/	.	/	104.2	39.7
SMILES	LMP1 NFkB inh	C2C12 statin	MITF TRPM1 inh	esBAF inh	MITF TRPM1 HTS	Wnt act
CN(C)c1ccnc(NCc2ccccc2)c1C#N	.	.	.	.	/	.
Cc1cccc(C(=O)O/N=C(\N)c2ccccn2)c1	.	.	.	.	.	.
O=C(Nc1ccc(F)cc1)c1ccccc1NC(=O)C1CC=CCC1C(=O)O (stereo not drawn)	.	.	.	.	.	.
COC(=O)c1cn(Cc2ccc(C(F)(F)F)cc2)cc(F)c1=O	.	103	.	.	.	.
CCS(=O)(=O)Nc1c(C(=O)O)[nH]c2ccccc12	.	.	.	.	.	.
Cc1ccc(NC(=O)CSc2nccn(-c3ccc4c(c3)OCCO4)c2=O)cc1	.	/	.	/	.	.
CC(C)(C)c1ccc(S(=O)(=O)CCc2ccccn2)cc1	.	/	.	71	.	.
COc1ccc(N(C(=O)c2snc(C(N)=O)c2N)C(C(=O)NC2CCCCC2)c2ccc(C)o2)cc1 (stereo not drawn)	.	74.7	.	.	.	.
O=C(Oc1ccccc1)N1CCCC1	.	.	.	.	.	.
